Among all 16,000 compounds or so, about 5,100 (32%) were called active. Inconclusive results (about 25%) are left out. Some of the results follow. Values without a mark were called inactive. Calls follow the shape of the dose curve; as a rule, active = well fitted curve in the direction sought with a large enough effect; inconclusive = small, poorly fitted or top-dose-only effect, or effect the other way; inactive = no such curve, though single readings can be large or run the other way.
biological target: Cytochrome P450 3A4 (Homo sapiens) (UniProt P08684); experiment: Cytochrome panel assay with activity outcomes; settings: recombinant CYP, pro-luciferin dealkylation, luminescence, p450-cyp3a4; series mostly up to 57.1 µM
% is scaled to controls: 0 for no effect and ±100 for the full control effect.

Chain of Cytochrome P450 3A4 (Homo sapiens) (P08684 whole entry, looked up): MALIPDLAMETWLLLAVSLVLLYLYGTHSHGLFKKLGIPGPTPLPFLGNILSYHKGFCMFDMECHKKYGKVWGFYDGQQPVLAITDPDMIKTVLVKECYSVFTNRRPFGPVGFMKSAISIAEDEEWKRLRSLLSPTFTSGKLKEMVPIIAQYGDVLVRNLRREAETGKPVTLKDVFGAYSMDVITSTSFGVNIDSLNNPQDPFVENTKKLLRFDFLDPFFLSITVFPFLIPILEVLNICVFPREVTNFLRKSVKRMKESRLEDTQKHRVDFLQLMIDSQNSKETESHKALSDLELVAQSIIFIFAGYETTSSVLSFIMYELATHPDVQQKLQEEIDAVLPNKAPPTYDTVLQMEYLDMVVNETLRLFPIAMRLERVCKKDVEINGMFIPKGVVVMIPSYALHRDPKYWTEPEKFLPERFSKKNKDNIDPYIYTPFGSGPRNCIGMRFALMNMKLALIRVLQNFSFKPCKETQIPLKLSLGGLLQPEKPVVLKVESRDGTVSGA

| SMILES | AC50 | activity, negative = inhibition |
| --- | --- | --- |
| COC(=O)N1CCC2(CCCN(Cc3ccccc3)C2)CC1 | inactive |  |
| CCOC(=O)c1cnc2c(cnn2C)c1NCCCN(C)C | inactive |  |
| CC(C)NC[C@H](O)c1ccc2ccccc2c1 | inactive |  |
| Cn1cccc1C(=O)N1CCC2(CCN(Cc3ccccc3)CC2)CC1 | inactive |  |
| O=C(NCCO)c1ccc(Cl)cc1 |  | -18% [at 11.4 µM] |
| COc1ccccc1CNc1ncnc2ccc(-c3ccccc3C#N)cc12 | 3.98 µM (active) |  |
| O=c1c(-c2cc(F)cc(F)c2)nc2cnc(N3CCOCC3)nc2n1C[C@H]1CCCO1 | inactive |  |
| Cc1cccc(Cc2c(C)nc3nc(SCC(=O)NCc4ccco4)nn3c2C)c1 | 11.2 µM (active) |  |
| S=C1SCN(Cc2ccccn2)CN1Cc1ccco1 | 20 µM (active) |  |
| CCC(=O)N1CCN(C(=O)c2ccccc2)CC1 | inactive |  |
| S=C(NCCSCc1ccc(Cl)cc1Cl)Nc1ccccc1 | 7.94 µM (active) |  |
| CC(C)[C@@H](OCc1ccccc1)[C@H](C)/C=N\OC[C@@H](O)[C@@H]1O[C@@H]2OC(C)(C)O[C@@H]2[C@H]1O |  | -28.7% [at 11.4 µM] |
| Cn1cc(C(=O)c2cccc(Cl)c2Cl)cc1C(=O)O | inactive |  |
| Nc1c(S(N)(=O)=O)cc(S(N)(=O)=O)cc1S(N)(=O)=O |  | -3.99% [at 11.4 µM] |
| O=C(CC(NS(=O)(=O)c1ccc(Cl)cc1)c1ccco1)NCc1ccco1 (centres undefined) | 14.1 µM (active) |  |
| COc1cc(/C=C(/C#N)c2nc3ccccc3[nH]2)ccc1OCC(=O)Nc1ccccc1C | 1.26 µM (active) |  |
| O=C(O)CC/C=C\CC[C@H]1[C@@H](N2CCCCC2)[C@@H](O)C[C@@H]1OCc1ccc(-c2ccccc2)cc1 | inactive |  |
| O=C(c1cc2sccc2n1Cc1ccccc1)N1CCN(c2nc3ccccc3s2)CC1 | 0.631 µM (active) |  |
| COc1ccc(C(C(=O)NC2CCCCC2)N(C(=O)c2sc(C)nc2C)c2ccc(C(C)=O)cc2)cc1 (centres undefined) | 25.1 µM (active) |  |
| CCOC(=O)c1cc(CC)sc1NC(=O)c1cc(OCC)c(OCC)c(OCC)c1 | 22.4 µM (active) |  |

| SMILES | AC50 | activity, negative = inhibition |
| --- | --- | --- |
| CCOC(=O)c1c(C)c(C)n2c1NC(=O)C2 |  | -20.8% [at 11.4 µM] |
| Cc1nn(C(=O)c2ccco2)c(C)c1Sc1ccc(Br)cc1 | inactive |  |
| O=c1c2ccccc2nnn1CSc1ccc2c(c1)OCCO2 | inactive |  |
| CCN(CC)C[C@@H](O)c1ccc2ccc3ccccc3c2c1 |  | -25.1% [at 11.4 µM] |
| CC(C)CO/N=C1/[C@H]2O[C@@H]2[C@@H](O)[C@H]2[C@H]1CCn1c(=O)n(-c3ccccc3)c(=O)n12 |  | -14% [at 11.4 µM] |
| Cn1c(=O)n(-c2cccc(Cl)c2)c(=O)c2c3c(sc21)COC(C)(C)C3 |  | -4.67% [at 2.29 µM] |
| CSc1nc(C)c2c(n1)N(c1ccc(C(F)(F)F)cc1)CC2 | inactive |  |
| CCOC(=O)C1=C(C)NC(=O)NC1c1ccoc1 (centres undefined) |  | 15% [at 2.29 µM] |
| Cc1noc(C)c1-c1ccc2ncnc(N3CCOCC3)c2c1 | 31.6 µM (active) |  |
| O=C(O)C1C2C=CC(C2)C1C(=O)N1CCN(C/C=C/c2ccccc2)CC1 (centres undefined) | inactive |  |
| Fc1ccc(SCCc2ccncc2)cc1 | 3.55 µM (active) |  |
| N[C@@H](Cc1cccc([N+](=O)[O-])c1)C(=O)O |  | -9.82% [at 11.4 µM] |
| CC1(C)CCC(C)(C)c2cc(C(=O)Nc3ccc(C(=O)O)cc3)ccc21 | inactive |  |
| C[C@@H](C(=O)NCc1ccccn1)[C@H]1C[C@]1(C)[C@H](NC(=O)OCc1ccccc1)c1ccccc1 | 5.01 µM (active) |  |
| CCn1c2ccccc2c2cnc(N=CN(C)C)c(C#N)c21 | 7.94 µM (active) |  |
| CCN(CC)c1ccc2cc(C(C)=O)c(=O)oc2c1 | inactive |  |
| COCCn1c(=O)cnc2cnc(Nc3cccc(OC)c3)nc21 | 15.8 µM (active) |  |
| N#Cc1c(-c2ccccc2)ccnc1Oc1ccccc1 | inactive |  |
| CCCn1nc(C(=O)NCC(C)(C)N2CCOCC2)c2ccccc2c1=O | 7.08 µM (active) |  |
| NS(=O)(=O)c1ccc(NCc2ccccc2OCc2ccccc2F)cc1 | 15.8 µM (active) |  |

| SMILES | AC50 | activity, negative = inhibition |
| --- | --- | --- |
| Cc1ccc(Oc2nn[nH]n2)cc1 | inactive |  |
| COC(=O)[C@@H]1C[C@H]1[C@@H](NC(=O)c1cccnc1)c1ccccc1 | 10 µM (active) |  |
| COc1ccc(C[C@@H]2C(=O)N[C@H](C)C(=O)N(C)[C@@H]3Cc4ccc(cc4)Oc4cc(ccc4O)C[C@H](C(=O)N[C@@H](C)C(=O)N[C@H](C)C(=O)N2C)N(C)C3=O)cc1 | 3.98 µM (active) |  |
| Cc1ccccc1OCC(O)Cn1c2ccccc2c2ccccc21 (centres undefined) | 12.6 µM (active) |  |
| O=C(NCC1CCCO1)c1cc(-c2ccc(Cl)cc2Cl)on1 (centres undefined) | inactive |  |
| O=[N+]([O-])c1ccc(-c2cnc(SCc3ccccc3Cl)[nH]2)cc1 | 14.1 µM (active) |  |
| COc1ccc(Oc2ncc3ncc(=O)n(C[C@H]4CCCO4)c3n2)cc1 | 12.6 µM (active) |  |
| c1ccc2c(c1)-c1nc3ccccc3cc1[C@H]2N1CCOCC1 | 2.51 µM (active) |  |
| CCc1ccc(CSc2nccn2-c2ccccc2)cc1 | 14.1 µM (active) |  |
| CCOC(=O)NC(NC(=O)OCC)C(=O)c1ccc(F)cc1 | inactive |  |
| Cc1ccc2nc(-c3cccnc3)oc2c1 | 39.8 µM (active) |  |
| CN(C)CCC=C1c2ccccc2C=Cc2ccccc21 | inactive |  |
| CS[C@@H](CC(=O)O)C(=O)O |  | -17% [at 11.4 µM] |
| Cc1nc(SCC(=O)Nc2c(C)n(C)n(-c3ccccc3)c2=O)nc(C)c1C |  | -4.78% [at 11.4 µM] |
| CCNC(=S)NNC(=O)c1cc(CC(C)C)nc2ccccc12 |  | -3.62% [at 2.29 µM] |
| Cc1ccc(C2C(C(=O)c3sc(C)nc3C)=C(O)C(=O)N2CCN2CCOCC2)o1 (centres undefined) | inactive |  |
| CN(C(=O)c1ccncc1)c1ccccc1 |  | -11.8% [at 11.4 µM] |
| COc1ccccc1NC(=O)c1sc2ncn(Cc3ccccc3C)c(=O)c2c1C | 4.47 µM (active) |  |
| CN1CCN(c2nc(-c3cccc(C#N)c3)nc3ccccc23)CC1 | 15.8 µM (active) |  |

— PubChem BioAssay AID1851 (National Center for Advancing Translational Sciences (NCATS), 2009)
